According to PubChem BioAssay (NCI):
The panel holds about 79,000 compounds, 15% with a hit somewhere; the sample as a whole holds those more often. Unmarked numbers belong to inactive results. The source made the active and inactive calls. Cut-off read from the data, not from the text of the source: active = growth inhibition above about 70%; inactive = the rest.

Assays:
[1] = NCI Yeast Anticancer Drug Screen. Data for the rad52 strain (AID 147);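 note: 0% = growth of vehicle-treated control cultures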; conditions: S. cerevisiae rad52 mutant growth inhibition, hits give high values
Procedure, shortened: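 Genetically altered yeast (DNA damage repair defect) treated with compound; inhibition calculated relative to vehicle.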

[2] = NCI Yeast Anticancer Drug Screen. Data for the wt1 strain (AID 149);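 note: 0% = growth of vehicle-treated wt1 cultures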; conditions: S. cerevisiae wt1 strain (SPY 50644) growth inhibition, hits give high values
Procedure, shortened: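 wt1 yeast, compound-treated; % growth inhibition vs vehicle control.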

[3] = NCI Yeast Anticancer Drug Screen. Data for the rad50EPP+ strain (AID 151);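 note: 0% = growth of vehicle-treated control cultures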; conditions: S. cerevisiae rad50 mutant strain, hits give high values
Procedure, shortened: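 Strain rad50EPP+; compound exposure; % growth inhibition vs vehicle.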

[4] = NCI Yeast Anticancer Drug Screen. Data for the mgt1 strain (AID 153); conditions: S. cerevisiae mgt1 mutant growth inhibition, hits give high values
Procedure, shortened: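 Read-out: yeast growth inhibition vs vehicle control. Strain mgt1, drawn from a panel altered in DNA damage repair or cell cycle control.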

[5] = NCI Yeast Anticancer Drug Screen. Data for the rad50 strain (AID 155);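 note: 0% = growth of vehicle-only cultures of the same strain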; conditions: S. cerevisiae rad50 strain growth inhibition, hits give high values
Procedure, shortened: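 Genetically altered yeast (DNA repair pathway); compound treatment; growth inhibition vs vehicle ctrl.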

[6] = NCI Yeast Anticancer Drug Screen. Data for the mec2-1 strain (AID 157); conditions: S. cerevisiae mec2-1 strain, hits give high values
Procedure, shortened: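 Cells of the genetically defined mec2-1 yeast strain are incubated with test compound. Inhibition of growth is calculated against vehicle-treated controls.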

[7] = NCI Yeast Anticancer Drug Screen. Data for the rad14 strain (AID 159);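 note: 0% = growth of vehicle-treated control cultures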; conditions: S. cerevisiae rad14 strain growth inhibition, hits give high values
Procedure, shortened: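 Test compounds were applied to a repair-deficient yeast strain. Its growth was then compared with that of cultures given vehicle alone, and inhibition was expressed relative to those controls.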

[8] = NCI Yeast Anticancer Drug Screen. Data for the sgs1 mgt1 strain (AID 161);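 note: 0% = growth of cultures given vehicle only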; conditions: S. cerevisiae sgs1 mgt1 strain, hits give high values
Procedure, shortened: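 Inhibition of yeast growth, normalised to vehicle-treated controls, is reported for a strain bearing genetic alterations in DNA damage repair.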

[9] = NCI Yeast Anticancer Drug Screen. Data for the CLN2oe strain (AID 163);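 note: 0% = growth of vehicle-only control cultures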; conditions: S. cerevisiae CLN2oe strain, hits give high values
Procedure, shortened: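 Strain altered in cell-cycle control, incubated with compound; growth compared to solvent-treated controls.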

[10] = NCI Yeast Anticancer Drug Screen. Data for the cln2 rad14 strain (AID 165);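 note: 0% = growth equal to vehicle treated cultures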; conditions: S. cerevisiae cln2 rad14 strain, hits give high values
Procedure, shortened: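 The screen exposed genetically defined yeast (cln2 rad14) to test compounds and scored growth inhibition relative to vehicle-treated controls.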

[11] = NCI Yeast Anticancer Drug Screen. Data for the bub3 strain (AID 167); conditions: S. cerevisiae bub3 mutant strain, hits give high values
Procedure, shortened: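 Yeast carrying a defined mutation is treated with each compound, and growth is compared with that of vehicle-exposed cells to give inhibition.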

[12] = NCI Yeast Anticancer Drug Screen. Data for the wt2 strain (AID 169);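 note: 0% = growth of vehicle-treated yeast cultures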; conditions: S. cerevisiae wt2 strain growth inhibition, hits give high values
Procedure, shortened: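 Steps: yeast strain treated with compound; growth recorded; inhibition calculated relative to cultures given vehicle alone.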

[13] = NCI Yeast Anticancer Drug Screen. Data for the mlh1 strain (AID 171);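 note: 0% = growth of vehicle-treated control cultures of the same strain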; conditions: S. cerevisiae mlh1 strain growth inhibition, hits give high values
Procedure, shortened: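 Yeast screen: mutant strain plus compound, growth scored against vehicle control wells.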

[14] = NCI Yeast Anticancer Drug Screen. Data for the sgs1 strain (AID 173);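 note: 0% = growth of vehicle-only control cultures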; conditions: S. cerevisiae sgs1 mutant, hits give high values
Procedure, shortened: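 Inhibition of yeast growth served as the measure. The mutant strain was treated with each compound, and growth was normalised to cultures receiving vehicle alone.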

[15] = NCI Yeast Anticancer Drug Screen. Data for the mlh1 rad18 strain (AID 175); conditions: S. cerevisiae mlh1 rad18 strain growth inhibition, hits give high values
Procedure, shortened: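 Compound-treated yeast growth, normalised to vehicle controls. Strain bears defined DNA repair mutations.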

[16] = NCI Yeast Anticancer Drug Screen. Data for the rad18 strain (AID 177); conditions: S. cerevisiae rad18 mutant growth inhibition, hits give high values
Procedure, shortened: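 Inhibition values reflect reduced yeast growth compared with vehicle-treated controls, using a strain engineered with a DNA damage repair defect.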

[17] = at 5.0 µM (retest, dose inferred, filed as 0.5)
[18] = at 50.0 µM (retest, dose inferred, filed as 5.0)

Cc1ccc(S(=O)(=O)Nc2cccc3cccnc23)cc1
growth inhibition ([1]; at 1.2 µM): 10% | growth inhibition ([1]; at 3.7 µM): 14% | growth inhibition ([1]; at 11.0 µM): 25% | growth inhibition ([1]; at 33.0 µM): 75% (active) | growth inhibition ([1]; at 100.0 µM): 52% | growth inhibition ([2]; at 1.2 µM): 15% | growth inhibition ([2]; at 3.7 µM): 14% | growth inhibition ([2]; at 11.0 µM): 18% | growth inhibition ([2]; at 33.0 µM): 71% (active) | growth inhibition ([2]; at 100.0 µM): 39% | growth inhibition ([3]; at 1.2 µM): 16% | growth inhibition ([3]; at 3.7 µM): 17% | growth inhibition ([3]; at 11.0 µM): 16% | growth inhibition ([3]; at 33.0 µM): 62% | growth inhibition ([3]; at 100.0 µM): 66% | growth inhibition ([4]; at 1.2 µM): 14% | growth inhibition ([4]; at 3.7 µM): -5% | growth inhibition ([4]; at 11.0 µM): 25% | growth inhibition ([4]; at 33.0 µM): 77% (active) | growth inhibition ([4]; at 100.0 µM): 79% (active) | growth inhibition ([5]; at 1.2 µM): 15% | growth inhibition ([5]; at 3.7 µM): 25% | growth inhibition [5, 17]: 46% | growth inhibition ([5]; at 11.0 µM): 22% | growth inhibition ([5]; at 33.0 µM): 79% (active) | growth inhibition [5, 18]: 97% (active) | growth inhibition ([5]; at 50.0 µM): 46% | growth inhibition ([5]; at 100.0 µM): 84% (active) | growth inhibition ([6]; at 1.2 µM): 7% | growth inhibition ([6]; at 3.7 µM): 18% | growth inhibition [6, 17]: 49% | growth inhibition ([6]; at 11.0 µM): 23% | growth inhibition ([6]; at 33.0 µM): 79% (active) | growth inhibition [6, 18]: 98% (active) | growth inhibition ([6]; at 50.0 µM): 20.2% | growth inhibition ([6]; at 100.0 µM): 60% | growth inhibition ([7]; at 1.2 µM): -19% | growth inhibition ([7]; at 3.7 µM): -16% | growth inhibition ([7]; at 11.0 µM): 16% | growth inhibition ([7]; at 33.0 µM): 72% (active) | growth inhibition ([7]; at 100.0 µM): 56% | growth inhibition [8, 17]: -15% | growth inhibition [8, 18]: 41% | growth inhibition ([8]; at 50.0 µM): 59% | growth inhibition ([9]; at 1.2 µM): 15% | growth inhibition ([9]; at 3.7 µM): 12% | growth inhibition ([9]; at 11.0 µM): 41% | growth inhibition ([9]; at 33.0 µM): 69% | growth inhibition ([9]; at 100.0 µM): 46% | growth inhibition [10, 17]: 25% | growth inhibition [10, 18]: 54% | growth inhibition ([10]; at 50.0 µM): 48% | growth inhibition ([11]; at 1.2 µM): -11% | growth inhibition ([11]; at 3.7 µM): -14% | growth inhibition [11, 17]: 29% | growth inhibition ([11]; at 11.0 µM): -3% | growth inhibition ([11]; at 33.0 µM): 50% | growth inhibition [11, 18]: 23% | growth inhibition ([11]; at 50.0 µM): 27.7% | growth inhibition ([11]; at 100.0 µM): 15% | growth inhibition ([12]; at 1.2 µM): -13% | growth inhibition ([12]; at 3.7 µM): -5% | growth inhibition ([12]; at 11.0 µM): 8% | growth inhibition ([12]; at 33.0 µM): 53% | growth inhibition ([12]; at 100.0 µM): 59% | growth inhibition ([13]; at 1.2 µM): 14% | growth inhibition ([13]; at 3.7 µM): 3% | growth inhibition ([13]; at 11.0 µM): 9% | growth inhibition ([13]; at 33.0 µM): 78% (active) | growth inhibition ([13]; at 100.0 µM): 62% | growth inhibition ([14]; at 1.2 µM): 1% | growth inhibition ([14]; at 3.7 µM): 4% | growth inhibition ([14]; at 11.0 µM): 44% | growth inhibition ([14]; at 33.0 µM): 82% (active) | growth inhibition ([14]; at 100.0 µM): 63% | growth inhibition [15, 17]: 44% | growth inhibition [15, 18]: 100% (active) | growth inhibition ([15]; at 50.0 µM): 71% (active) | growth inhibition ([16]; at 1.2 µM): 9% | growth inhibition ([16]; at 3.7 µM): 4% | growth inhibition ([16]; at 11.0 µM): 25% | growth inhibition ([16]; at 33.0 µM): 74% (active) | growth inhibition ([16]; at 100.0 µM): 71% (active)

CC1(C)C(O)OC(O)C1(C)C (stereo unspecified)
growth inhibition ([1]; at 1.2 µM): 0% | growth inhibition ([1]; at 3.7 µM): 0% | growth inhibition ([1]; at 11.0 µM): 2% | growth inhibition ([1]; at 33.0 µM): 7% | growth inhibition ([1]; at 100.0 µM): 30% | growth inhibition ([2]; at 1.2 µM): 0% | growth inhibition ([2]; at 3.7 µM): 0% | growth inhibition ([2]; at 11.0 µM): 4% | growth inhibition ([2]; at 33.0 µM): 2% | growth inhibition ([2]; at 100.0 µM): 8% | growth inhibition ([3]; at 1.2 µM): 0% | growth inhibition ([3]; at 3.7 µM): -1% | growth inhibition ([3]; at 11.0 µM): 2% | growth inhibition ([3]; at 33.0 µM): 1% | growth inhibition ([3]; at 100.0 µM): 12% | growth inhibition ([4]; at 1.2 µM): -1% | growth inhibition ([4]; at 3.7 µM): -1% | growth inhibition ([4]; at 11.0 µM): 2% | growth inhibition ([4]; at 33.0 µM): 16% | growth inhibition ([4]; at 100.0 µM): 10% | growth inhibition ([5]; at 1.2 µM): -1% | growth inhibition ([5]; at 3.7 µM): -2% | growth inhibition [5, 17]: 15% | growth inhibition ([5]; at 11.0 µM): 0% | growth inhibition ([5]; at 33.0 µM): 5% | growth inhibition [5, 18]: 8% | growth inhibition ([5]; at 50.0 µM): 69% | growth inhibition ([5]; at 100.0 µM): 25% | growth inhibition ([6]; at 1.2 µM): 0% | growth inhibition ([6]; at 3.7 µM): 2% | growth inhibition [6, 17]: 1% | growth inhibition ([6]; at 11.0 µM): 2% | growth inhibition ([6]; at 33.0 µM): 6% | growth inhibition [6, 18]: -10% | growth inhibition ([6]; at 50.0 µM): 29.4% | growth inhibition ([6]; at 100.0 µM): 23% | growth inhibition ([7]; at 1.2 µM): -2% | growth inhibition ([7]; at 3.7 µM): -2% | growth inhibition ([7]; at 11.0 µM): 0% | growth inhibition ([7]; at 33.0 µM): 3% | growth inhibition ([7]; at 100.0 µM): 22% | growth inhibition [8, 17]: -9% | growth inhibition [8, 18]: 14% | growth inhibition ([8]; at 50.0 µM): 58.5% | growth inhibition ([9]; at 1.2 µM): -10% | growth inhibition ([9]; at 3.7 µM): -3% | growth inhibition ([9]; at 11.0 µM): 0% | growth inhibition ([9]; at 33.0 µM): -5% | growth inhibition ([9]; at 100.0 µM): 3% | growth inhibition [10, 17]: 32% | growth inhibition [10, 18]: 7% | growth inhibition ([10]; at 50.0 µM): 24.4% | growth inhibition ([11]; at 1.2 µM): -7% | growth inhibition ([11]; at 3.7 µM): -7% | growth inhibition [11, 17]: -8% | growth inhibition ([11]; at 11.0 µM): -6% | growth inhibition ([11]; at 33.0 µM): -8% | growth inhibition [11, 18]: -13% | growth inhibition ([11]; at 50.0 µM): 37.4% | growth inhibition ([11]; at 100.0 µM): -6% | growth inhibition ([12]; at 1.2 µM): -1% | growth inhibition ([12]; at 3.7 µM): 1% | growth inhibition ([12]; at 11.0 µM): 5% | growth inhibition ([12]; at 33.0 µM): 5% | growth inhibition ([12]; at 100.0 µM): 10% | growth inhibition ([13]; at 1.2 µM): 0% | growth inhibition ([13]; at 3.7 µM): -1% | growth inhibition ([13]; at 11.0 µM): 4% | growth inhibition ([13]; at 33.0 µM): 6% | growth inhibition ([13]; at 100.0 µM): 18% | growth inhibition ([14]; at 1.2 µM): 1% | growth inhibition ([14]; at 3.7 µM): 5% | growth inhibition ([14]; at 11.0 µM): 11% | growth inhibition ([14]; at 33.0 µM): 25% | growth inhibition ([14]; at 100.0 µM): 63% | growth inhibition [15, 17]: 3% | growth inhibition [15, 18]: 56% | growth inhibition ([15]; at 50.0 µM): 60.8% | growth inhibition ([16]; at 1.2 µM): -1% | growth inhibition ([16]; at 3.7 µM): 2% | growth inhibition ([16]; at 11.0 µM): 13% | growth inhibition ([16]; at 33.0 µM): 31% | growth inhibition ([16]; at 100.0 µM): 77% (active)
